This note sets out measurements from PubChem BioAssay AID488975 (Johns Hopkins Ion Channel Center, 2010).

The whole screen tested about 310,000 compounds, of which about 2,600 (0.84%) were called active.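 The calls were made as follows: active = B-score over 3 SD under the library average, and starting fluorescence ratio not unusually high; inactive = the rest.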 The list comes from a sample in which actives are over-represented; it also holds similar structures and randomly drawn compounds.

For this assay, the target named is High affinity choline transporter 1 (Homo sapiens) (UniProt Q9GZV3). Briefly: inhibits the human high affinity choline transporter (AID 488975).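 As to B-score: choline stimulus applied at its EC90 after an EC20 pre-addition; B-score computed on integrated fluorescence ratio after choline addition.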 The note with it: CHT-expressing cells, membrane potential dye, choline response, at 10 µM; stronger effect = lower value.
Sequence of High affinity choline transporter 1 (Homo sapiens) (Q9GZV3 whole entry, looked up): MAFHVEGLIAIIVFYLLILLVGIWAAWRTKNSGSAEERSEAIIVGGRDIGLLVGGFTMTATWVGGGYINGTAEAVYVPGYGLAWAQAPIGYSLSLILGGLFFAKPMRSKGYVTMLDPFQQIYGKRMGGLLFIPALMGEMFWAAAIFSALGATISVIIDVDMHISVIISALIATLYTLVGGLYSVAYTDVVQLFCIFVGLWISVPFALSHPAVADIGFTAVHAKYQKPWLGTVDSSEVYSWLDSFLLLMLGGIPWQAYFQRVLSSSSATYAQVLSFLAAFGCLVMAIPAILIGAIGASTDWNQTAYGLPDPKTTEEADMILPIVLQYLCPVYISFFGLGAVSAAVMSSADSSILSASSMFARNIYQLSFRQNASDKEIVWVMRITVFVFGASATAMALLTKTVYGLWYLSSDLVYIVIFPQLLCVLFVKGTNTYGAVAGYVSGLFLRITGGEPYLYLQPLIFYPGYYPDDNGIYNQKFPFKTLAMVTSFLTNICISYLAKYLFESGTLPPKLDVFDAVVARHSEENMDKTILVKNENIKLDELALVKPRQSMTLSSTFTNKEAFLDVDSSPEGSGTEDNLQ
Turning to `CCOc1ccc(CCNC(=O)COC(=O)c2c(OC)cccc2OC)cc1OCC`, the B-score result was “inactive”.
In the case of `Fc1ccccc1COc1cccc2cccnc12`, the B-score entry was “inactive”.
With `COc1ccc(Cl)cc1CSc1ncn[nH]1` the entry was “inactive”; with `O=C(Nc1cccnc1)c1cccc(S(=O)(=O)N2CCCC2)c1`, “inactive”; with `CC(C)(C)NC(=O)NC(=O)CN1CCC(Cc2ccccc2)CC1`, -7.19 (active).
As for `COc1ccc2c(c1)OC(O)(C(F)(F)C(F)F)CC2=O` (stereo not drawn), the B-score is -5.18 (active).
With `CN1C(C(=O)NCc2ccco2)CC2Cn3c(nc4ccccc43)C21` (stereo not drawn) the entry was “inactive”; with `CCN1C(=O)[C@H]2[C@@H](c3ccc(-c4ccc(OC)cc4)cc3)N[C@@](Cc3ccccc3)(C(=O)OC)[C@H]2C1=O`, “inactive”.
With `CCOC(=O)c1c(C)oc2cc(Sc3ccccc3)c(O)c(O)c12` the entry was “inactive”.
With `Cc1nn(CC(=O)NCC2CCCO2)c(=O)c2cc3ccccc3n12` (stereo not drawn) the figure was -5.7 (active); with `Cc1ccc(C)c(C(=O)N2CCC(n3nccc3NC(=O)C3CC3)CC2)c1`, “inactive”; with `O=C(c1cc(-c2ccco2)nc2ccccc12)N(Cc1nnc(-c2ccc(Cl)cc2)o1)C1CC1`, “inactive”.
As for `Cc1ccc(CNC(=O)C(=O)c2cn(CC(=O)N3CCCC3)c3ccccc23)cc1`, the B-score result is “inactive”.
The same measure for `CCN(CC)CCC(c1cc(OC)c(OC)c(OC)c1)c1c(OC)cc(OC)c2c(-c3ccccc3)cc(=O)oc12` (stereo not drawn): “inactive”; for `O=S(=O)(c1cccc(-c2cn3ccccc3n2)c1)N1CCCC1`: “inactive”.
With `Cc1ccccc1NC(=O)COc1cccc2c1CCNC2=O` the entry was “inactive”.
On to `CCC(C)Sc1nnc(-c2c[nH]c3ccccc23)n1CCOC` (stereo not drawn), for which the B-score entry is “inactive”.
With `CNCC(O)c1ccc(O)c(O)c1` (stereo not drawn) the figure was -5.02 (active); with `Cc1cccc(C(=O)NCCCN2CCCC2=O)c1`, “inactive”; with `CCOC(=O)N1CCN(CC(=O)c2c(C)[nH]c3ccccc23)CC1`, “inactive”.
The same measure for `O=c1c(Cl)c(NC2CC2)cnn1-c1ccccc1`: “inactive”.
The same measure for `CCOc1ccc(S(=O)(=O)N2CCN(C(=S)NCC3CCCO3)CC2)cc1` (stereo not drawn): “inactive”; for `COC(=O)[C@]1(C)N[C@H](c2ccc(-c3ccc(Cl)c(Cl)c3)cc2)[C@@H]2C(=O)N(C)C(=O)[C@@H]21`: “inactive”.
For the molecule `Cc1ccc(OCC(=O)OC(C)CN(C)Cc2ccccc2)cc1` (stereo not drawn), the B-score entry was “inactive”.
The same measure for `CCCCCCCN=C(C)c1ccccc1O`: “inactive”; for `C=C(C)CNC(=O)c1ccc(OC2CCN(C(=O)COC)CC2)cc1`: “inactive”.
With `CCOc1ccccc1Nc1ccc2nonc2c1[N+](=O)[O-]` the figure was -6.62 (active); with `COc1ccc(Cl)cc1NC(=O)CN(C)C(=O)CNC(=O)C12CC3CC(CC(C3)C1)C2`, “inactive”; with `CC(C)Oc1ccc(CCC(=O)NNC(=S)NCc2ccccc2)cc1`, “inactive”.
The same measure for `Cc1onc(-c2ccccc2Cl)c1C(=O)N(Cc1ccc(N(C)C)cc1)C(C)C`: “inactive”; for `Cc1ccc(SC(CC(=O)c2ccc(C(C)(C)C)cc2)C(=O)O)cc1` (stereo not drawn): -8.41 (active).
`O=C(COc1ccccc1Cl)Nc1ccccc1C(=O)NC1CC1`: the B-score entry is “inactive”.
With `COc1ccc(Cn2c(=O)sc3ccccc32)cc1OC` the figure was -5.56 (active).
As for `Cc1c2cnn(CC(=O)NCCCN3CC(C)CC(C)C3)c(=O)c2c(C)n1Cc1ccc(Cl)cc1` (stereo not drawn), the B-score result is “inactive”.
With `CCc1cc2c(NC3CCCC3)ncnc2s1` the entry was “inactive”; with `N#Cc1ccc(C(=O)Nc2cccc3cccnc23)c(F)c1`, -5.02 (active).
Turning to `CCOC(=O)/C(C#N)=C/c1ccc(N2CCCCC2)cc1`, the B-score entry is “inactive”.
As to `CCOC(=O)N1CCN(C(=O)c2ccc(CN(c3ccc(C)c(C)c3)S(C)(=O)=O)cc2)CC1`, the B-score was -6.25 (active).
Consider `N#CCCN(CCC#N)c1nnc(-c2ccccc2)s1`, for which the B-score entry was “inactive”.
On to `Cc1ccc([C@@H]2CC=C(C(=O)O)[C@H](c3cccc(Cl)c3)N2S(=O)(=O)c2ccc(C)cc2)cc1`, for which the B-score result was “inactive”.
With `CCCCCCc1ccc(O)cc1O` the figure was -6.74 (active); with `NC1=NC(c2ccc([N+](=O)[O-])cc2)N(c2ccc(F)cc2)C(N)=N1` (stereo not drawn), “inactive”.
The same measure for `CN1CCN(CCCNC(=O)c2ccc(/C=C3\Oc4ccccc4N(Cc4ccc(Cl)cc4)C3=O)cc2)CC1`: -7.25 (active); for `O=C(CCN1CCN(C/C=C/c2ccccc2)CC1)Nc1cccc(F)c1`: “inactive”; for `CCOc1cc(C(=O)Nc2ccc(S(=O)(=O)Nc3cnc4ccccc4n3)cc2)cc(OCC)c1OCC`: “inactive”.
Take `O=C(NCCN1CCOCC1)c1ccc(/C=C2\Sc3ccccc3N(Cc3ccc(F)cc3)C2=O)cc1`: the B-score result is “inactive”.
With `Cc1ccc(Cn2ccc(NC(=O)c3cc(C(C)C)on3)n2)cc1` the entry was “inactive”; with `O=C(Cn1nc(C(F)(F)F)c2c1CCC2)NCc1ccc(F)cc1`, -6.14 (active); with `Cc1ccc2nc(NC(=O)CSc3nc(=O)n(CCCN(C)C)c4c3CCC4)sc2c1`, “inactive”.
With `O=[N+]([O-])c1ncc(Br)cc1Nc1ccccc1` the entry was “inactive”.
With `CCCCn1c(N)c(N(CCC(C)C)C(=O)CC2OC(=O)c3ccccc32)c(=O)[nH]c1=O` (stereo not drawn) the entry was “inactive”; with `CCN1C(=O)[C@@H]2[C@@H](c3ccc(-c4ccccc4)cc3)N3CCCC[C@@]3(C(=O)OC)[C@@H]2C1=O`, “inactive”; with `COc1ccc(N2C(=O)CC(SC(C)C)C2=O)cc1` (stereo not drawn), “inactive”.
For the molecule `CN(C(=O)CN1C(=O)/C(=C/c2ccc(Cl)cc2)SC1=S)C1CCS(=O)(=O)C1` (stereo not drawn), the B-score entry is “inactive”.
On to `O=C(N/N=C/c1cc(Cl)cc([N+](=O)[O-])c1O)C(O)(c1ccccc1)c1ccccc1`, for which the B-score entry is “inactive”.
With `O=C(Nc1ccn(Cc2ccccc2)n1)c1n[nH]c([N+](=O)[O-])c1Cl` the figure was -5.17 (active); with `COCCOC1CCN(C(=O)c2ccc(OC)c(OC3CCN(C(C)C)CC3)c2)CC1`, “inactive”.
With `COc1ccc(/C=C2\SC(=S)N(CC(=O)NNC(=O)c3ccncc3)C2=O)cc1` the entry was “inactive”.
As to `COc1ccccc1NC(=O)Nc1nc(CC(=O)Nc2ccccc2F)cs1`, the B-score result is “inactive”.
With `Cc1ccc(C(=O)CN2C(=O)NC3(CCc4ccccc43)C2=O)c(C)c1` (stereo not drawn) the entry was “inactive”.
With `N#CCN(C(=O)COC(=O)C1CC2CCCC(C1)C2=O)c1ccccc1` (stereo not drawn) the entry was “inactive”; with `Cc1nc2c(c(C)nn2-c2ccccc2)c(C)c1C`, “inactive”.
Take `Cn1cccc1/C=C1\SC(=S)N(NC(=O)c2ccc(Cl)cc2)C1=O`: the B-score entry was “inactive”.
The same measure for `O=C(CCCCO)c1ccc(O)c(Cl)c1`: “inactive”; for `CCN1C(=O)[C@@H]2[C@@H](c3ccc(-c4ccc(OC)cc4)c(OC)c3)N3CCC[C@@]3(C(=O)OC)[C@@H]2C1=O`: “inactive”; for `O=S(=O)(NCCc1csc(-c2ccccc2)n1)c1cccnc1`: “inactive”.
As for `CC(=O)N1CCc2c(sc(NC(=O)CCS(=O)(=O)c3ccc(C)cc3)c2C(N)=O)C1`, the B-score result was “inactive”.
With `CCOC(=O)C1CCN(C(=O)COC(=O)C2CCN(S(=O)(=O)c3ccc4c(c3)OCCO4)CC2)CC1` the entry was “inactive”.
The same measure for `Cn1c2ccccc2c(=O)c2c(O)cccc21`: -5.96 (active).
The same measure for `CC12CCC(=O)N1C(C(=O)Nc1ccc(F)c(F)c1F)CS2` (stereo not drawn): “inactive”; for `O=C(NCCC1CCCCN1S(=O)(=O)c1cccs1)C(=O)Nc1ccc(F)cc1F` (stereo not drawn): “inactive”; for `CCCc1cc(=O)[nH]c(SCC(=O)c2c(N)n(CC(C)C)c(=O)n(C)c2=O)n1`: “inactive”.
Consider `COc1ccc(C(=O)OCC(=O)c2ccc(Cl)s2)c(OC)c1OC`, for which the B-score entry is “inactive”.
The same measure for `COc1ccc(/C=C(\C#N)C(=O)NCCCn2ccnc2)cc1`: “inactive”; for `CC1(c2ccccc2)NC(=O)N(CC(=O)Nc2cc(Cl)ccc2N2CCOCC2)C1=O` (stereo not drawn): “inactive”.
With `CCC(C)c1ccc(NC(=S)NCc2ccccn2)cc1` (stereo not drawn) the figure was -9.17 (active); with `CCc1ccc2c(c1)C(c1ccc([N+](=O)[O-])cc1)=NNC(c1ccccc1)=N2`, “inactive”.
With `OC(CNCc1ccc2c(c1)OCO2)COc1ccccc1` (stereo not drawn) the entry was “inactive”.
With `COc1cc(NC(=O)CSC(=S)N2CCCC2)c(OC)cc1Cl`, the B-score result is “inactive”.
The same measure for `O=C(Nc1ccccc1-c1nc2ccccc2[nH]c1=O)c1cccs1`: “inactive”; for `COc1ccc(Cc2nnc(SCC(=O)Nc3ccc(C)c(Cl)c3)[nH]c2=O)cc1`: “inactive”.
With `CCN(C(=O)CSc1ncn[nH]1)c1cccc2ccccc12` the entry was “inactive”; with `C/C(=N\NC(=O)c1cccnc1)c1ccc(-c2ccccc2)cc1`, “inactive”; with `CCN(CC)c1ccc(NC(=O)c2ccc(=O)[nH]c2)cc1S(=O)(=O)Nc1ccc(OC)cc1`, “inactive”.
The same measure for `CC(=O)c1c(C)[nH]c(C(=O)COC(=O)CCOc2ccc(C)cc2)c1C`: “inactive”; for `COc1nc(OC)nc(N(C)CCO)n1`: -12.4 (active).
Consider `O=[N+]([O-])c1ccc(O)c(/C=N/Nc2ccccc2[N+](=O)[O-])c1`, for which the B-score result was “inactive”.
The same measure for `CS(=O)(=O)N1CCC(C(=O)N2CCN(c3ccccc3)CC2)CC1`: “inactive”.
With `COc1ccc(C(CNC(=O)c2cccc(NS(=O)(=O)c3ccc(C)c(F)c3)c2)N2CCCC2)cc1` (stereo not drawn) the figure was -5.37 (active); with `CCCCCC(=O)N1CCN(S(=O)(=O)c2ccc3c(c2)OCCCO3)CC1`, “inactive”.
For the molecule `COc1ccccc1C(CNC(=O)c1cccc(NS(=O)(=O)c2ccc(Br)cc2)c1)N(C)C` (stereo not drawn), the B-score result was “inactive”.
The same measure for `CCC1Nc2ncnc(N3CCN(c4ccccc4)CC3)c2N(Cc2ccc(Cl)cc2)C1=O` (stereo not drawn): “inactive”; for `COCCCNC(=O)CN1C(=O)CSc2ccc(S(=O)(=O)N3CCOCC3)cc21`: “inactive”.
The same measure for `CCC(C)c1ccc(O)c(/C=N/O)c1` (stereo not drawn): “inactive”.
For the molecule `CCCN(CC(=O)Nc1ccccc1OC)C(=O)CCC(=O)c1ccc(F)cc1`, the B-score result is “inactive”.
With `COc1ccc(C2=NOC(Cn3nc(C(=O)NCc4ccc5c(c4)OCO5)cc3-c3ccccc3)C2)cc1` (stereo not drawn) the entry was “inactive”; with `Cc1ccccc1-n1nnc2c(=O)oc3ccccc3c21`, -6.25 (active); with `COc1cc(/C=N/NC(=O)c2cc(-c3ccccc3C)nc3ccccc23)cc(OC)c1O`, “inactive”.
